Here are results for five molecules from PubChem BioAssay.

Each structure is given as a SMILES string. Active and inactive are the calls of the source.

The nature of test [1]: binders of probe aFSTL3 on microarray, primary screen, stem cell growth factor project, biochemical, small-molecule microarray, fluorescence 635/667 (AID 1064).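 Also: measures binding of the biotinylated anti-FSTL3 antibody to printed compounds.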 The following applies: higher = more signal.
Test [2] is described as follows: binders from COS7 lysate, DM2A8 probe, primary screen, torsin A project, cell lysate, small-molecule microarray, fluorescence 635/667 (AID 1065). The following applies: higher = more signal, COS7 lysate expressing mutant human TOR1A.
A short description of test [3]: binders of probe aFGF2 on microarray, primary screen, stem cell growth factor project, biochemical, small-molecule microarray, fluorescence 635/667 (AID 1067).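 Also: measures binding of biotinylated aFGF2 protein to printed compounds on slides; z-score merges feature fluorescence and signal-to-noise across triplicate slides.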 The note with it: higher = more signal.
Test [4] is described as follows: binders of probe aFGF10 on microarray, primary screen, stem cell growth factor project, biochemical, small-molecule microarray, fluorescence 635/667 (AID 1071).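 Also: score merges 667 nm spot intensity and signal to noise from triplicate slides.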 The note with it: higher = more signal.
In test [5] the target is Neurogenic locus notch homolog protein 2 (Homo sapiens) (UniProt Q04721). Description: Notch2 binders on small-molecule microarrays, primary screen, biochemical, small-molecule microarray, 635 nm fluorescence, stem cell growth factors (AID 1073). The note with it: Notch2 binding, higher = more signal.
Neurogenic locus notch homolog protein 2 (Homo sapiens), sequence (Q04721 whole entry, looked up, canonical isoform): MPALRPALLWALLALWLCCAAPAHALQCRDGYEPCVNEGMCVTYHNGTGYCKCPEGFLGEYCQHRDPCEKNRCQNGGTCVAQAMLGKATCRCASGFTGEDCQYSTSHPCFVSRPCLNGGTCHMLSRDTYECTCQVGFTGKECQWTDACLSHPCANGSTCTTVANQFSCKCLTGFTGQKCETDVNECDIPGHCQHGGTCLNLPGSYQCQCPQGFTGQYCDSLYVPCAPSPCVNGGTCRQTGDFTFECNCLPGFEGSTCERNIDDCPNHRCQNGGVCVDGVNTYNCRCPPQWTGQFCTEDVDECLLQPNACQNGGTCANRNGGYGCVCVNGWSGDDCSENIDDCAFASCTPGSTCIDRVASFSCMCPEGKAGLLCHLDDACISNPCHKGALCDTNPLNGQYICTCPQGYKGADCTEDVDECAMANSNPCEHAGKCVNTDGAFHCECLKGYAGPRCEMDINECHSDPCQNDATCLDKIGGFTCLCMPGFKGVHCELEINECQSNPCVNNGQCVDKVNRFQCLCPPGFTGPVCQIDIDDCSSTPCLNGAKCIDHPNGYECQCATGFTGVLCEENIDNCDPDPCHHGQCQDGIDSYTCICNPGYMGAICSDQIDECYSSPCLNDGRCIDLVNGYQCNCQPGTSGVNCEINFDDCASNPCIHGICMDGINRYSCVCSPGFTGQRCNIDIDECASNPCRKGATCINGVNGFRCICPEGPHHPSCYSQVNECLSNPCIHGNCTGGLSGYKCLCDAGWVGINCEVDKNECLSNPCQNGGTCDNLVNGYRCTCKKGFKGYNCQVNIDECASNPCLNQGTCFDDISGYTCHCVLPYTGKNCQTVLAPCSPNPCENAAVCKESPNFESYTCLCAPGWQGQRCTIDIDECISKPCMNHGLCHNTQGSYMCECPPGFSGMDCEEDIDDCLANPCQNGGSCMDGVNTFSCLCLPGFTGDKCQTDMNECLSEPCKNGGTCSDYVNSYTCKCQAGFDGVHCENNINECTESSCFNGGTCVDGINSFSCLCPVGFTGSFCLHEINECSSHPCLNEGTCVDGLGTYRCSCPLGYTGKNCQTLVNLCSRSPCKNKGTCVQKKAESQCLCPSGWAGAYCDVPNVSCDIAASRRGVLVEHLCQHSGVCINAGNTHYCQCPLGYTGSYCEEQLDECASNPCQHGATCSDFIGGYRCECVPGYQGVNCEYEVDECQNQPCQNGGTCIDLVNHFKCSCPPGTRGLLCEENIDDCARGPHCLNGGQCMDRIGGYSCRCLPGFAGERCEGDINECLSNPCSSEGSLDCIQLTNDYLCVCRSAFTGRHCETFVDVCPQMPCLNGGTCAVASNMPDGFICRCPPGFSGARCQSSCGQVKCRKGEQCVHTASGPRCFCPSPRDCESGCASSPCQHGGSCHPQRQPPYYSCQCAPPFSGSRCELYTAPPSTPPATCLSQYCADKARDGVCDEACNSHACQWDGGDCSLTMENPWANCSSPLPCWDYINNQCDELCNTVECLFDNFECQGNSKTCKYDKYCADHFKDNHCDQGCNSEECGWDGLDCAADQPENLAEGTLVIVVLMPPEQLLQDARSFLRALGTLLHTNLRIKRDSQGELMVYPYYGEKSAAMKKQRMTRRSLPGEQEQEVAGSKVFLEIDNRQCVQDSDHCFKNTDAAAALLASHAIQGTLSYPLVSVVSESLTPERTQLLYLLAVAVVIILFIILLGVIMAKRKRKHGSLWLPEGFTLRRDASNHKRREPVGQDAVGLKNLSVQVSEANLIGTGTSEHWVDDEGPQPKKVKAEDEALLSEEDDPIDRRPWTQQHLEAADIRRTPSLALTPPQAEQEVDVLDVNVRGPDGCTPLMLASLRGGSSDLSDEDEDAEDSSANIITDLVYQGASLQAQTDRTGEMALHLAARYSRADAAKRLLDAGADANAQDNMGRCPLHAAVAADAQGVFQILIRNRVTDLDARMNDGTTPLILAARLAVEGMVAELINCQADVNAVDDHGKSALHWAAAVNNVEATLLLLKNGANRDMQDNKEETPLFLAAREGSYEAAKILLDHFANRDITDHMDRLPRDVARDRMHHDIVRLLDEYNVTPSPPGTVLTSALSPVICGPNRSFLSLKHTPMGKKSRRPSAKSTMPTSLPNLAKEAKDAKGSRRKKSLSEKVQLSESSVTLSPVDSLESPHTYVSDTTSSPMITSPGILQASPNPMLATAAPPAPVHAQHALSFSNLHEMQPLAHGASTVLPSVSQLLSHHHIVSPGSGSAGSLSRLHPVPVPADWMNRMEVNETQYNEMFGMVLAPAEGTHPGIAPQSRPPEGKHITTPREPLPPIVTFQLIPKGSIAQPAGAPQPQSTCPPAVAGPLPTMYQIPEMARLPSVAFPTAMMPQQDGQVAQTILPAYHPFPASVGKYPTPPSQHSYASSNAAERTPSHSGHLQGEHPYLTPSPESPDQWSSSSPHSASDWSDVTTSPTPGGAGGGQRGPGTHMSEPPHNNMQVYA
The target in test [6] is Pro-neuregulin-1, membrane-bound isoform (Homo sapiens) (UniProt Q02297). Description: NRG1 binders on small-molecule microarrays, primary screen, psychiatric disease protein project, biochemical, small-molecule microarray, fluorescence 635/667 (AID 1075).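 Also: score combines 667 nm spot fluorescence with signal to noise.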 The following applies: NRG1 binding, 635 nm fluorescence, higher = more signal.
Pro-neuregulin-1, membrane-bound isoform (Homo sapiens), sequence (Q02297 whole entry, looked up, the tested form may be a part, canonical isoform): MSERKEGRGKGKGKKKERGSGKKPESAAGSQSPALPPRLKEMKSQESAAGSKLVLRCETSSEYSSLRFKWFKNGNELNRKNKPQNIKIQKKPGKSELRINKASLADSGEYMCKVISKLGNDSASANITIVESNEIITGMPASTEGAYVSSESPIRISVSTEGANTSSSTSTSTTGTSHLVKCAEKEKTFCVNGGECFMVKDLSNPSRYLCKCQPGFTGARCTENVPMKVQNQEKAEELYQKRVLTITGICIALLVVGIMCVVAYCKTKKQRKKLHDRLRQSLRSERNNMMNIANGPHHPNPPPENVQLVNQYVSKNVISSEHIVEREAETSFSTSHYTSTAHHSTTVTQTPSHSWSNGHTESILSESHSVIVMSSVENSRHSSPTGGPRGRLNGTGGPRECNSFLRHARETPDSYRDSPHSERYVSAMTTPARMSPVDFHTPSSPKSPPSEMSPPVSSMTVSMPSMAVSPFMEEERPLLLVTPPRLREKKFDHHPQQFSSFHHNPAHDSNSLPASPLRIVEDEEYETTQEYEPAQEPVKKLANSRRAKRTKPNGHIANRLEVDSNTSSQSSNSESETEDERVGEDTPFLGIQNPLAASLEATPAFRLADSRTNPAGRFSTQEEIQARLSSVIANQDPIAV
For test [7], the system named is Neuregulin-1 EGF-like domain. Kind of test: binders of neuregulin-1 EGF-like domain, primary screen, biochemical, small-molecule microarray, 635 nm fluorescence (AID 1081).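 Also: binding of the protein to compounds printed on small-molecule microarray slides.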 The note with it: small-molecule microarray binding, higher = more signal.
Test [8] is described as follows: FRG1 promoter luciferase signal modulators, primary screen, FRG1 inhibition for FSHD, cell-based, C2C12 myotubes, firefly/Renilla luciferase, luminescence (AID 1084). The following applies: higher = more signal, called active from +8 up or from −8 down.
The nature of test [9]: binders of probe aFST on microarray, primary screen, stem cell growth factor project, biochemical, small-molecule microarray, fluorescence 635/667 (AID 1086).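 Also: score merges 667 nm fluorescence with signal-to-noise of each printed compound spot.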 The note with it: higher = more signal.
Test [10] can be described thus: binders of probe aHhip on microarray, primary screen, stem cell growth factor project, biochemical, small-molecule microarray, fluorescence 635/667 (AID 1087).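 Also: score merges spot fluorescence at 667nm with spot signal to noise ratio.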 The following applies: higher = more signal.
Test [11] concerns PRMT1 (protein arginine N-methyltransferase 1). Description: PRMT1 binders on small-molecule microarrays, primary screen, biochemical, small-molecule microarray, 635 nm fluorescence (AID 1088).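 Also: binding of Prmt1 protein to compounds spotted on small-molecule microarray slides.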 The note with it: small-molecule microarray binding, higher = more signal.
The nature of test [12]: yeast growth modulation, basal conditions, primary screen, YJM789 clinical isolate, OD600, 24 h (AID 1089).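 Also: growth of clinical yeast isolate S. cerevisiae YJM 789 seeded 1000 cells per well; test concentration not given here.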 The note with it: S. cerevisiae YJM789 growth, higher = more signal, called active from +8 up or from −8 down.
A short description of test [13]: fission yeast growth modulation, primary screen, strain 972, OD600, 24 h, no modulator (AID 1090).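 Also: basal condition with compound alone and no growth modifier present; test concentration not given here.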 The following applies: S. pombe 972 growth, higher = more signal, called active from +8 up or from −8 down.
Test [14] in a line: S. cerevisiae growth modulation with rapamycin, primary screen, strain BY4716, OD600, 96 h (AID 1091). Also: test concentration not given here. The note with it: higher = more signal, called active from +8 up or from −8 down.
The target of test [15] is Torsin-1A-interacting protein 2 (Homo sapiens) (UniProt Q8NFQ8). Description: LULL1 binders on small-molecule microarray, primary screen, cell lysate, human LULL1 lysate, 635/667 nm fluorescence (AID 1092).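 Also: score merges per-feature 667 nm fluorescence with signal-to-noise.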 The following applies: hLULL1 lysate binding, 635 nm fluorescence, higher = more signal.
Torsin-1A-interacting protein 2 (Homo sapiens), sequence (Q8NFQ8 whole entry, looked up): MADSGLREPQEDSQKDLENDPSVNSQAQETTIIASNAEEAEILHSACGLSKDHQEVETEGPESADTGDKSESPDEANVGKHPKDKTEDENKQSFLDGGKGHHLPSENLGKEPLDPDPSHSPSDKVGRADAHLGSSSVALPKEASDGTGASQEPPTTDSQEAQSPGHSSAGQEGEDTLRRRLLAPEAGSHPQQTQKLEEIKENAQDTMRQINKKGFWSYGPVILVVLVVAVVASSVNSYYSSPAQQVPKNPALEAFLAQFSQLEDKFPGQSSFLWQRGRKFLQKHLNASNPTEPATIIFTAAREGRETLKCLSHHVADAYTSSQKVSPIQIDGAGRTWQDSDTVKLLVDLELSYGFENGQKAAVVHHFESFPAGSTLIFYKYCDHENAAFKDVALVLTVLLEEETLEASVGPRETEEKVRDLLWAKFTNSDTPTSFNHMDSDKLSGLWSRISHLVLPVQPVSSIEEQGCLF
Test [16] in a line: E. coli growth modulation, two-sided OD650, primary screen, E. coli filamentation project, strain DRC41, 24 h (AID 1093).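 Also: MC1000 strain lacking acrAB efflux and sulA so SOS filamentation is blocked; test concentration not given here.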 The note with it: OD650, 24 h, higher = more signal, called active from +8 up or from −8 down.
Test [17] can be described thus: small-molecule microarray binders of probe aLefty2, primary screen, biochemical, biotinylated probe, 635/667 nm fluorescence (AID 1094).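 Also: score merges spot fluorescence near 667 nm with spot signal-to-noise ratio.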 The following applies: higher = more signal.
For test [18], the system named is Noggin (protein binding on small-molecule microarray). Description: Noggin binders on small-molecule microarray, primary screen, biochemical, 635/667 nm fluorescence (AID 1095).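 Also: score merges 667 nm feature fluorescence with signal to noise over triplicate slides.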 The following applies: 635 nm fluorescence, higher = more signal.
The target of test [19] is Neurogenic locus notch homolog protein 3 (Homo sapiens) (UniProt Q9UM47). Kind of test: NOTCH3 binders on small-molecule microarray, primary screen, biochemical, 635/667 nm fluorescence (AID 1096). The following applies: NOTCH3 binding, 635 nm fluorescence, higher = more signal.
A short description of test [20]: small-molecule microarray binders of probe aEGFR, primary screen, biochemical, biotinylated probe, 635/667 nm fluorescence (AID 1097).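 Also: probe is a biotinylated anti-EGFR antibody binding compounds printed on slides; score combines fluorescence near 667 nm and signal to noise of each spot.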 The following applies: higher = more signal.

On to `CCOC(=O)C1=CC[C@@H](c2cccc(Br)c2)N(S(=O)(=O)c2ccc(C)cc2)[C@H]1c1ccc([N+](=O)[O-])cc1`, for which the composite z-score in test [1] is -0.508; in test [2], 2.18; in [3] it was -0.0535; in test [4], 0.928; in test [5] it was 1.52; in [6] it was 0.674. For the same molecule, the composite z-score in test [7] is 1.11; in [9], 0.339; in test [10], 0.305; in test [11] it was 1.53; in test [15], 2.96; in test [17] it was -0.0615. The composite z-score is 0.496 in test [18], 1.15 in [19] and 0.254 in [20]. The z-score in test [8] was -1.74 (inactive); in test [12] it was -0.412 (inactive); in test [13], -5.06 (inactive); in test [14], 3.93 (inactive); in test [16], -0.3 (inactive).

With `CN1C(=O)C2C=CC(C(O)C3CCCCC3)N(N(c3ccccc3)c3ccccc3)C2C1=O` (stereo not given), the composite z-score in test [1] was 1.61; in [2] it was -0.277; in [3], 0.182; in test [4], -0.122; in [5], -0.112; in [6], 1.12. The composite z-score in test [7] was 0.659; in test [9] it was 0.236; in test [10] it was -0.183; in [11], 0.102; in test [15] it was 2.5; in test [17], 0.368. The composite z-score in [18] is -0.539; in test [19], -0.396; in test [20] it was 0.114. In addition, the z-score in test [8] was -0.158 (inactive); in [12], 0.345 (inactive); in test [13], 1.25 (inactive); in test [14], 0.4 (inactive); in test [16], -0.989 (inactive).

For `C[N+](C)(C)CCCC[C@@H]1NC(=O)[C@H]2C[C@@H](C(=O)NCCCCCCN)[C@@H](c3cccc(OCCO)c3)N2C1=O`, the composite z-score in test [1] was found to be 1.71; in test [2] it was 1.85; in test [3], 0.0852; in test [4], 0.765; in test [5], 0.791; in test [6], 1.14. In addition, the composite z-score in [7] was 1.49; in test [9], 0.592; in test [10], 1.13; in [11], 1.54; in [15] it was 3.06; in test [17], 1.08. The composite z-score turned out to be 1.15 in test [18], 1.07 in [19] and 0.693 in test [20]. The z-score in [8] is 0.029 (inactive); in [12] it was -0.0132 (inactive); in [13], -0.87 (inactive); in test [14], -0.133 (inactive); in test [16], 0.27 (inactive).

For the molecule `[N-]=[N+]=NCc1ccccc1C[C@@]1(C(=O)NCCN2CCOCC2)N=C(c2ccc(OCCCO)cc2)O[C@@H]1c1ccccc1CN=[N+]=[N-]`, the composite z-score in test [1] was -0.166; in [2], 0.69; in [3] it was 0.105; in test [4], 0.924; in test [5], 1.26; in test [6] it was 1.27. In addition, the composite z-score was 1.21 in test [7]; 1.59 in test [9]; 0.0053 in test [10]; 1.56 in test [11]; 2.84 in test [15]; 0.146 in test [17]. The composite z-score in [18] amounted to 1.11; in test [19] it was 1.08; in test [20], 0.177. Also, the z-score in test [8] was -2.25 (inactive); in test [12], -0.0759 (inactive); in test [13], -0.67 (inactive); in test [14] it was 2.01 (inactive); in test [16], 1.24 (inactive).

On to `[N-]=[N+]=Nc1ccccc1[C@@H]1OC(c2ccc(OCCCO)cc2)=N[C@]1(CCS(=O)(=O)c1ccccc1)C(=O)NCc1ccccc1`, for which the composite z-score was 0.207 in test [1]; 0.599 in test [2]; 0.294 in test [3]; 0.655 in [4]; 1.52 in test [5]; 1.9 in [6]. In addition, the composite z-score in test [7] was 1.1; in test [9], 1.8; in test [10], -0.196; in test [11], 1.13; in test [15], 3.23; in test [17] it was 0.813. In addition, the composite z-score was found to be 0.326 in [18], 1.12 in test [19] and 0.203 in [20]. Moreover, the z-score in [8] is 0.271 (inactive); in test [12], 0.728 (inactive); in test [13], -0.111 (inactive); in [14] it was 0.635 (inactive); in test [16] it was 0.846 (inactive).
